Assay results reported in PubChem BioAssay (NCI).
Compounds without any hit were thinned out: in the full panel of roughly 83,000, 20% have a hit.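 Activity criterion: percent growth below 10, measured after cells in 96-well plates were exposed to a single compound concentration for 48 hours.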 The source made the active and inactive calls.

Columns and labels:
Test in all cases: NCI-60 one-dose screen, 48 h (100 = growth as untreated, 0 = no growth, -100 = all killed)
Details in all cases: 10 µM unless noted
HCT-15 colon = system: HCT-15 colon
HT29 colon = system: HT29 colon
SNB-75 CNS = system: SNB-75 CNS
SNB-19 CNS = system: SNB-19 CNS
U251 CNS = system: U251 CNS
PC-3 prostate = system: PC-3 prostate
SK-MEL-5 melanoma = system: SK-MEL-5 melanoma
UACC-62 melanoma = system: UACC-62 melanoma
LOX IMVI melanoma = system: LOX IMVI melanoma
SK-MEL-28 melanoma = system: SK-MEL-28 melanoma

Measured: growth

COC(=O)/C=C1/CCCCC1(C)C(=O)OC (stereo not given)
inactive: HCT-15 colon 93.1% | HT29 colon 102% | SNB-75 CNS 91.6% | SNB-19 CNS 102% | U251 CNS 97.2% | PC-3 prostate 102% | SK-MEL-5 melanoma 112% | UACC-62 melanoma 106% | LOX IMVI melanoma 102% | SK-MEL-28 melanoma 100%

N#CC1=C(N2CCOCC2)NC2c3ccccc3Sc3ccccc3N2C1=N (stereo not given)
inactive: HCT-15 colon 104% | HT29 colon 104% | SNB-75 CNS 94.1% | SNB-19 CNS 107% | U251 CNS 98.7% | PC-3 prostate 88.8% | SK-MEL-5 melanoma 90.3% | UACC-62 melanoma 87.4% | LOX IMVI melanoma 94.2% | SK-MEL-28 melanoma 93.9%

CC(=O)OC1/C=C\CC/C=C\C1 (stereo not given)
inactive: HCT-15 colon 98% | HT29 colon 109% | SNB-75 CNS 82.6% | SNB-19 CNS 100% | U251 CNS 96.6% | PC-3 prostate 96.4% | SK-MEL-5 melanoma 98.8% | UACC-62 melanoma 101% | LOX IMVI melanoma 106% | SK-MEL-28 melanoma 111%

CCCC(=O)Nc1ccccc1C(=O)O
inactive: HCT-15 colon 95.4% | HT29 colon 96.6% | SNB-75 CNS 89.4% | SNB-19 CNS 106% | U251 CNS 89.7% | PC-3 prostate 103% | SK-MEL-5 melanoma 99% | UACC-62 melanoma 105% | LOX IMVI melanoma 92.5% | SK-MEL-28 melanoma 107%

COc1cccc(CNC(=O)c2cccc(C3CC(=O)c4c(cc(OC)c(OC)c4OC)O3)c2)c1 (stereo not given)
inactive: HCT-15 colon 43.5% | HT29 colon 68% | SNB-75 CNS 27.7% | SNB-19 CNS 51.2% | U251 CNS 49.3% | PC-3 prostate 20.8% | SK-MEL-5 melanoma 59.4% | UACC-62 melanoma 24.3% | LOX IMVI melanoma 44.9% | SK-MEL-28 melanoma 65.7%

Cc1ncc(C(=O)Nc2ccc(CN3CCN(C)CC3)c(C(F)(F)F)c2)cc1C#Cc1cnc(NC2CC2)c2ncccc12
active: HCT-15 colon -91.9% | HT29 colon -80.7% | SNB-75 CNS -96.5% | SNB-19 CNS -97.2% | U251 CNS -95% | PC-3 prostate -66.9% | SK-MEL-5 melanoma -98.5% | UACC-62 melanoma -62.8% | LOX IMVI melanoma -81% | SK-MEL-28 melanoma -91.5%

CC/C(=N\Nc1nc2ccccc2n1C)c1ccccn1
active: SK-MEL-5 melanoma -50.7% | UACC-62 melanoma -13.9% | LOX IMVI melanoma -15%
inactive: HCT-15 colon 18.5% | HT29 colon 21.2% | SNB-75 CNS 19.5% | SNB-19 CNS 18.8% | U251 CNS 10.4% | PC-3 prostate 26.5% | SK-MEL-28 melanoma 16.2%

COC(=O)/C=C/c1cc(O)c2oc(-c3ccc(O)c(O)c3)c(C(=O)OC)c2c1
inactive: HCT-15 colon 14.1% | HT29 colon 59.8% | SNB-19 CNS 31.7% | U251 CNS 18.1% | PC-3 prostate 11.4% | UACC-62 melanoma 36.6% | LOX IMVI melanoma 19.1% | SK-MEL-28 melanoma 57.2%
active: SNB-75 CNS 7.74% | SK-MEL-5 melanoma -13.3%

CC1(C)N=C(N)N=C(N)N1c1cccc(CCCCOc2ccccc2)c1
inactive: HCT-15 colon 58.5% | HT29 colon 11.3% | SNB-75 CNS 60.8% | SNB-19 CNS 32.4% | U251 CNS 11.4% | SK-MEL-5 melanoma 17.9% | UACC-62 melanoma 20.8% | LOX IMVI melanoma 15.9% | SK-MEL-28 melanoma 39.3%
active: PC-3 prostate -6.9%

O=S(=O)(O)c1ccc2c(c1)Sc1cc(S(=O)(=O)O)ccc1O2
inactive: HCT-15 colon 113% | HT29 colon 106% | SNB-75 CNS 93.2% | SNB-19 CNS 103% | U251 CNS 102% | PC-3 prostate 99.2% | SK-MEL-5 melanoma 112% | UACC-62 melanoma 96% | LOX IMVI melanoma 99.7% | SK-MEL-28 melanoma 106%

COc1ccc(-c2nc(SCC(C)C)nc(Nc3ccccc3)c2C#N)cc1
inactive: HCT-15 colon 83.4% | HT29 colon 78.9% | SNB-75 CNS 89% | SNB-19 CNS 81.3% | U251 CNS 50.5% | PC-3 prostate 86.9% | SK-MEL-5 melanoma 96.7% | UACC-62 melanoma 88.1% | LOX IMVI melanoma 80.1% | SK-MEL-28 melanoma 112%

COc1ccccc1Cn1cc2c(c1)-c1oncc1CC2
inactive: HCT-15 colon 15.7% | SNB-75 CNS 13.7% | SNB-19 CNS 38.3% | U251 CNS 28.4% | PC-3 prostate 25.4% | SK-MEL-5 melanoma 18% | UACC-62 melanoma 54.6% | LOX IMVI melanoma 37.5% | SK-MEL-28 melanoma 55.3%
active: HT29 colon 9.87%

NNC(=O)CNc1ccc2ccccc2c1
inactive: HCT-15 colon 110% | HT29 colon 106% | SNB-75 CNS 104% | SNB-19 CNS 109% | U251 CNS 101% | PC-3 prostate 98% | SK-MEL-5 melanoma 101% | UACC-62 melanoma 98.8% | LOX IMVI melanoma 96% | SK-MEL-28 melanoma 125%

Oc1ccccc1\C=N/N=C/C=C/c1ccccc1
inactive: HCT-15 colon 103% | HT29 colon 92.3% | SNB-75 CNS 88.4% | SNB-19 CNS 93.9% | U251 CNS 99.5% | PC-3 prostate 89.7% | SK-MEL-5 melanoma 97.4% | UACC-62 melanoma 93.2% | LOX IMVI melanoma 91.1% | SK-MEL-28 melanoma 111%

O=C(CN1C(=O)NC(c2ccccc2)(c2ccccc2)C1=O)c1ccc(N2CCCC2)cc1
inactive: HCT-15 colon 64.7% | HT29 colon 65.3% | SNB-75 CNS 77.8% | SNB-19 CNS 90.7% | U251 CNS 76.6% | PC-3 prostate 71.8% | SK-MEL-5 melanoma 70.8% | UACC-62 melanoma 89.5% | LOX IMVI melanoma 74.2% | SK-MEL-28 melanoma 73.9%

Cc1c(Cc2ccccc2)c(=O)oc2c(C)c(OCc3n[nH]c(=S)o3)ccc12
inactive: HCT-15 colon 75.7% | HT29 colon 86.8% | SNB-75 CNS 71.4% | SNB-19 CNS 85.8% | U251 CNS 64.4% | PC-3 prostate 11.2% | SK-MEL-5 melanoma 83.8% | UACC-62 melanoma 90.4% | LOX IMVI melanoma 64.5% | SK-MEL-28 melanoma 110%

C[C@@H](c1ccc2c(c1)[nH]c1ccc(Cl)cc12)c1nc2ccccc2[nH]1
inactive: HCT-15 colon 96% | HT29 colon 98% | SNB-75 CNS 62.4% | SNB-19 CNS 92% | U251 CNS 98.4% | PC-3 prostate 91.3% | SK-MEL-5 melanoma 95.3% | UACC-62 melanoma 85.9% | LOX IMVI melanoma 88.2% | SK-MEL-28 melanoma 112%

CCCCCCCCCC[N+](C)(C)C
active: HT29 colon 8.24% | SNB-75 CNS -22.8% | U251 CNS -75.4% | PC-3 prostate -49% | SK-MEL-5 melanoma -13.6% | LOX IMVI melanoma -78.4%
inactive: HCT-15 colon 39.3% | SNB-19 CNS 13.4% | UACC-62 melanoma 28.5% | SK-MEL-28 melanoma 51.8%

CNCCCNCCCCNCCCN1C(=O)c2ccc3c4c(ccc(c24)C1=O)C(=O)N(CCCNCc1ccccc1OC)C3=O
inactive: HCT-15 colon 46.8% | SNB-19 CNS 36% | U251 CNS 41.2% | PC-3 prostate 58.7% | SK-MEL-5 melanoma 10.7%
active: HT29 colon 4.56% | SNB-75 CNS -0.885% | UACC-62 melanoma -1.88% | LOX IMVI melanoma 8.88% | SK-MEL-28 melanoma -9.35%

CCN(CC)C(=O)C1(C)CCCC2(C)c3cc(OC(C)=O)ccc3CCC12 (stereo not given)
inactive: HCT-15 colon 87% | HT29 colon 82.9% | SNB-75 CNS 80.9% | SNB-19 CNS 96.5% | U251 CNS 81.5% | PC-3 prostate 76.2% | SK-MEL-5 melanoma 67.6% | UACC-62 melanoma 73.1% | LOX IMVI melanoma 101% | SK-MEL-28 melanoma 88.5%

COc1cc(-c2c3c(cn2CCN2CCCCC2)-c2oncc2CC3)cc(OC)c1OC
inactive: HCT-15 colon 98.3% | HT29 colon 84% | SNB-75 CNS 81.4% | SNB-19 CNS 99.8% | U251 CNS 101% | PC-3 prostate 89.7% | SK-MEL-5 melanoma 98.3% | UACC-62 melanoma 90.4% | LOX IMVI melanoma 97.7% | SK-MEL-28 melanoma 100%

Cc1[nH]n(C(=S)Nc2nc3cc(Cl)c(F)cc3s2)c(=O)c1N=Nc1ccc(F)c(Cl)c1
inactive: HCT-15 colon 101% | HT29 colon 112% | SNB-75 CNS 86% | SNB-19 CNS 89.7% | U251 CNS 95.9% | PC-3 prostate 98.1% | SK-MEL-5 melanoma 93.1% | UACC-62 melanoma 92.8% | LOX IMVI melanoma 99% | SK-MEL-28 melanoma 106%

CCCCCCNC(=O)Oc1ccc(/C(=C(/C)Cc2ccc(OC)cc2)c2ccc(OCCN(C)C)cc2)cc1
active: HCT-15 colon 1.78% | HT29 colon -7.26% | SK-MEL-5 melanoma -49.6% | LOX IMVI melanoma -15.9%
inactive: SNB-75 CNS 50.5% | SNB-19 CNS 78.8% | U251 CNS 23.4% | PC-3 prostate 56.3% | UACC-62 melanoma 40.5% | SK-MEL-28 melanoma 68.6%

Nc1ccc(S(=O)(=O)Nc2cc(F)cc(F)c2)cc1
inactive: HCT-15 colon 105% | HT29 colon 102% | SNB-75 CNS 92.8% | SNB-19 CNS 104% | U251 CNS 98.1% | PC-3 prostate 109% | SK-MEL-5 melanoma 106% | UACC-62 melanoma 88.3% | LOX IMVI melanoma 91.5% | SK-MEL-28 melanoma 120%

CC[n+]1c(C)ccc2cc(C)ccc21
inactive: HCT-15 colon 94.5% | HT29 colon 108% | SNB-75 CNS 83.7% | SNB-19 CNS 92.7% | U251 CNS 93.5% | PC-3 prostate 104% | SK-MEL-5 melanoma 99.2% | UACC-62 melanoma 96.1% | LOX IMVI melanoma 90.8% | SK-MEL-28 melanoma 105%

COc1cc2cc3cc4cc(OC)c(OC)cc4c(C)[n+]3cc2cc1OC (tested in a mixture with another compound)
inactive: HCT-15 colon 91.8% | HT29 colon 79.2% | SNB-75 CNS 73.1% | SNB-19 CNS 96.2% | U251 CNS 76.9% | PC-3 prostate 67.8% | SK-MEL-5 melanoma 82.4% | UACC-62 melanoma 84.3% | LOX IMVI melanoma 84.4% | SK-MEL-28 melanoma 116%

CCCOC(=O)c1c(C)n(C)c2scc[n+]12
inactive: HCT-15 colon 85.2% | HT29 colon 79% | SNB-75 CNS 80.1% | SNB-19 CNS 88% | U251 CNS 55.9% | PC-3 prostate 75.6% | SK-MEL-5 melanoma 102% | UACC-62 melanoma 84% | LOX IMVI melanoma 82% | SK-MEL-28 melanoma 91.5%

O=C1C(=O)c2ccccc2C(O)=C1CCCc1ccc(C2CCCC2)cc1
active: LOX IMVI melanoma 1.77%
inactive: HCT-15 colon 19.6% | HT29 colon 34.7% | SNB-75 CNS 39.9% | SNB-19 CNS 40.9% | U251 CNS 29.2% | PC-3 prostate 35.6% | SK-MEL-5 melanoma 15.6% | UACC-62 melanoma 40.7% | SK-MEL-28 melanoma 53.1%
